# Assay outcomes (PubChem BioAssay)
# This is one part of a sample in which hits are shown more often than they occur.
# Tg IFNy HTS: inhibitors of Toxoplasma gondii growth with IFN-gamma; hit rate 3.8% among 69,000; Toxoplasma gondii growth in IFN-gamma-treated host cells; hits give low values; AID 1259416; activity change, negative = inhibition, % (concentration not given with the values); in the data active = activity change below about -70%, passing the limit was not always enough;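 also: host cells are HeLa cells infected with Toxoplasma gondii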
# Starred values were filed as active, the others as inactive; i = inactive; ! = not active in a repeat.
SMILES,Tg IFNy HTS
O=C(Nc1ncn[nH]1)c1sc2ccccc2c1Cl,11.4
O=C(c1ccc(N2CC(O)C2)nc1)N1CCC(CCc2ccccc2)CC1,-14.9
Cc1nccn1CC1CCCN(Cc2cccc(-c3ccccn3)c2)C1 (centres undefined),-8.5
CO[C@H]1CN(C)C(=O)c2ccc(NS(C)(=O)=O)cc2OC[C@H](C)N(C(=O)CN(C)C)C[C@H]1C,55.5
COc1ccc(CCN2CC(N)CC2=O)cc1 (centres undefined),-1.6
COc1ccc(C(=O)NCCc2sc(-c3cccc(C)c3)nc2C)cc1,223.9
CCc1ccccc1NC(=O)c1nc(Nc2ccccc2)c2ccccc2n1,-69.1
Cc1ccc(NC(=O)CC(=O)NCCCn2ccnc2)cc1Cl,7.9
O=C(Cc1cc2c(cc1Cl)OCCO2)NCc1cccnc1-n1ccnc1,13.7
O=C(OCC(O)CNC12CC3CC(CC(C3)C1)C2)C12CC3CC(CC(C3)C1)C2 (centres undefined),-88.6*
Cc1ccccc1-c1nc(CSc2nc3c(=O)[nH]cnc3n2C)c(C)o1,-0.8
COc1ccc(S(=O)(=O)Nc2ccc3c(c2)C(=O)N([C@@H](C)CO)C[C@H](C)[C@@H](CN(C)S(=O)(=O)c2ccc(Cl)cc2)OCCCC[C@@H](C)O3)cc1,-112.7*
CO[C@H]1CN(C)C(=O)c2cc(NS(=O)(=O)CC(F)(F)F)ccc2OC[C@@H](C)NC[C@@H]1C,405.9
Cc1c(C(=O)NCCC(=O)N2CCCCC2)cnn1C,-5.2
C=CCc1c(C)nc2ccc(C(=O)OCC)cc2c1Cl,-102.0*
COCCN1CCO[C@H]2CN(c3cccc(F)c3)CC[C@@H]2C1,-4.8
C[C@H]1O[C@@H](n2cc(F)c(=O)[nH]c2=O)[C@H](O)[C@@H]1O,-91.3*
CC(C)CNC(=O)C1Cn2ccnc2C2(CCN(C(=O)C3CCOCC3)CC2)O1 (centres undefined),13.0
O/N=C/c1ccc(-c2ccc(O)c(F)c2)c(Cl)c1O,-87.1*
COc1cc(-c2cccc3cccnc23)ccc1NC(C)=O,14.3
Cc1c(C(=O)N2CCC(O)(CN(C)C)C2)sc2ncn(C)c(=O)c12 (centres undefined),2.8
CC1NCCn2c(COCc3ccccn3)cnc21 (centres undefined),-83.3*
CN(C)c1nc(N2CCOCC2)nc2c1CCN(C(=O)C1CC1)CC2,13.6
Cc1nc2c(c(=O)n1C)CCN(C(=O)Nc1ccc3c(c1)OCO3)CC2,20.1
Cc1nc(CN)cc(N2[C@@H]3CC[C@H]2CC(O)C3)n1 (some centres undefined),-4.4
SMILES,Tg IFNy HTS
CCOc1ccc(C2c3[nH]c4ccccc4c3CCN2C(=O)c2ccncc2)cc1 (centres undefined),-3.8
CCOC(=O)c1ccc(NC(=O)NCC(c2cccnc2)c2cn(CC)c3ccccc23)cc1 (centres undefined),-101.8*
CCOc1ccc(-c2nc(Cn3nnc(C(=O)Nc4ccc(OC)c(OC)c4)c3C)c(C)o2)cc1,38.3
Cc1cc(C)c2cc(C#N)c(NCCCn3ccnc3)nc2c1,-100.7*
COC(=O)C1=CO[C@@H](O)[C@@H]2C(CO)=CC[C@H]12,21.9
CC(=O)NCCc1csc(C2CCCN(C(=O)c3cc(Cl)ccc3F)C2)n1 (centres undefined),-13.5
O=C1NC(=O)C(c2cnc3ccccn23)=C1c1cn2c3c(cc(F)cc13)CN(C(=O)N1CCCCC1)CC2,-86.9*
O=c1cc(N2CCOCC2)nc2c3ccccc3ccn12,-2.1
Cc1cccc(NC(=O)N2CCc3nc(-c4ccccc4)sc3C2)c1,-6.4
Cn1c(C(=O)OCC(=O)NCCc2ccccc2)cc2occc21,3.7
O=C(NCC[C@H]1CC[C@H](NC(=O)C2CCOCC2)[C@@H](CO)O1)c1cc(Cl)cc(Cl)c1,32.3
Cc1cc(C)c(NC(=O)c2nnn(Cc3nc(-c4ccc(Cl)cc4)oc3C)c2C)c(C)c1,-48.3
CCc1ccc(-c2noc(-c3nnn(Cc4nc(-c5ccccc5OC)oc4C)c3C)n2)cc1,6.7
Cc1c(C(=O)N2CCCCC2)oc2ccc3c(c12)C(O)CC1(CCCCC1)O3 (centres undefined),-111.8*
Nc1cc(-c2ccc(Cl)cc2)nc(N)n1,100.3
O=C(Nc1ccc(Cl)cc1)OCc1cccc(COC(=O)Nc2ccc(Cl)cc2)n1,-98.5*
COc1ccc(NC(=O)COc2nc(C)nc3ccccc23)cc1,17.6
CO[C@@H]1CCN(C2CCOCC2)C[C@@H]1Cc1cccc(C)c1,-4.8
CSc1sc(C(=O)Sc2ccc(Cl)cc2)cc1S(=O)(=O)C(C)C,-78.9*
CNc1nc(N2CCC(O)(CO)CC2)nc2c1CCC2,5.6
O=C(C[C@@H]1CC[C@@H]2[C@H](COC[C@H](O)CN2Cc2nccs2)O1)N1CCC(Cc2ccccc2)CC1,6.5
COc1ccc(C(=O)N2CCC(n3c(=O)oc4ccccc43)CC2)cc1OC,18.5
COCc1ccc(C(=O)NC(C)c2nc3ccccc3[nH]2)o1 (centres undefined),19.9
COc1ccc(S(=O)(=O)N2C[C@H](O)COC[C@H]3O[C@@H](CC(=O)N[C@H]4CCN(Cc5ccccc5)C4)CC[C@@H]32)cc1,-33.9
Cc1cccc(COc2cccnc2N)c1,41.7
SMILES,Tg IFNy HTS
COc1ccc(OC)c(NC(=O)c2cncc(NS(=O)(=O)c3ccc(Br)cc3)c2)c1,19.1
CN1CCN(c2ncnc3ccc(-c4cccc5[nH]ccc45)cc23)CC1,-76.0*
COc1ccc(OC)c(NC(=O)N2CCc3nc(-c4ccccc4)sc3C2)c1,12.7
COc1ccccc1NC(=O)c1cncc(NS(=O)(=O)c2ccc(C)cc2C)c1,-17.9
C[C@]12C=CC(=O)C=C1CCC1C2[C@@H](O)C[C@@]2(C)C1CC[C@]2(O)C(=O)CO (some centres undefined),5.0
CCc1ccccc1NC(=O)c1c(O)c2cccnc2n(-c2cccc(F)c2)c1=O,-104.4*
Cc1nc2ccccc2c2c1C(=O)N(c1ccccc1C(=O)OCC(=O)C(C)(C)C)C2=O,24.1
COc1ccc(CNc2n[nH]c(=S)s2)cc1,408.2
O=C1C[C@@H](c2ccccc2)Oc2cc(O)cc(O)c21,1.5
COc1ccc(-c2ccc([C@H]3[C@H](C#N)N(C(=O)NC(C)C)[C@H]3CO)cc2)cc1,-54.8
CN(C)CCN1CCC2(CC1)CC(NCc1cccs1)c1ccccc12 (centres undefined),-35.0
CCOc1cccc(CC(=O)N2CCc3c([nH]c4ccccc34)C2c2cccnc2)c1OCC (centres undefined),11.3
COc1ncccc1-c1nn(C)c2ccc(C)cc12,7.3
CC(C)c1nc(C2CCN(S(=O)(=O)C3CCS(=O)(=O)C3)CC2)c2cccnc2n1 (centres undefined),-22.9
Cc1oc(-c2cccc(F)c2F)nc1COc1cccc2ccc(C(N)=O)nc12,-5.9
COc1cc(OC(C)=O)c(-c2cc(OC(C)=O)c(OC)cc2OC(C)=O)cc1OC(C)=O,103.8
Cc1ccc(F)c(-c2ncccc2NC(=O)C(C)C)c1,55.0
CC(C)Sc1ccccc1C(=O)NCc1ccccn1,22.0
O=C(O)c1cccc(CC2CCN(C(=O)Nc3ccccc3Cl)C2)c1 (centres undefined),24.7
CCn1c(=O)c(C(=O)Nc2cccc(C)n2)c(O)c2ccccc21,74.1
COc1ccc(C(=O)Nc2ccc(-c3nc(-c4cc(C)ccc4C)co3)cc2)cc1OC,7.0
